NS1 function inh = qHTS Assay for Inhibitors of Influenza NS1 Protein Function; Potency, µM (highest dose often 46.1 µM), inactives show at the highest dose activity, positive = more growth; 270,000 compounds, 0.4% hits; AID 2326, 2010; also: potency is read from the fitted curve at half-maximal effect; actives are rising curves; nearly all actives have a fitted effect of over 50% in size
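S. cerevisiae expressing influenza A NS1, grown in glucose, washed, then diluted 1:100 into pH 6.0 -URA galactose medium with 23 nl compound. Growth recovery read as OD600; NS1-free strain serves as control.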
SARS PLP yeast = qHTS of Yeast-based Assay for SARS-CoV PLP; AID 485353, 2010; 330,000 compounds, 0.19% hits; S. cerevisiae expressing SARS-CoV PLpro, growth rescue; Potency, µM (highest dose often 32.9 µM), for the others: top-dose activity, positive = growth rescue, hits mostly activators; also: potency is read from the fitted curve at half-maximal effect; 0% is about no effect; nearly all actives have a fitted effect of over 55% in size
Giardia FBPA inh = qHTS Assay for Inhibitors of Fructose-1,6-bisphosphate Aldolase from Giardia Lamblia; purified Giardia FBPA; 290,000 compounds, 0.71% hits; AID 2451, 2010; Potency, µM (series often up to 59.6 µM), for the others: at the highest dose activity, negative = inhibition, usual class: inhibitors; active = well fitted curve in the direction sought with a large enough effect; inconclusive = small, poorly fitted or top-dose-only effect, or another doubt; inactive = no such curve, though single readings can be large; an effect the other way counts as inactive or inconclusive; also: potency is read from the fitted curve at half-maximal effect; % is scaled to controls: 0 for no effect and ±100 for the full control effect; nearly all actives have a fitted effect of over 55% in size
Target sequence (A8B2U2 whole entry, looked up): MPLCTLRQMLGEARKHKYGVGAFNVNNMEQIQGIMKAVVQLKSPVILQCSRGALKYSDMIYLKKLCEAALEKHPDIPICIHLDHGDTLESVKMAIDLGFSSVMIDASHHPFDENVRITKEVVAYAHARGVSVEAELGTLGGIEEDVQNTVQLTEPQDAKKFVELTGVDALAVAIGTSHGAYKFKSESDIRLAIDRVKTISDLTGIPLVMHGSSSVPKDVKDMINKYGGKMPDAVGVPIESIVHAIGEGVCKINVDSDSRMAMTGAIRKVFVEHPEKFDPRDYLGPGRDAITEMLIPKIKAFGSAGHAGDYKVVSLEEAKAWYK
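40 nM FBPA preincubated 10 min at RT with compound (up to 57.5 uM final), then substrate plus GAPDH/TPI/NAD/arsenate coupling and diaphorase/resazurin added. Fluorescence read after 20 min at RT, 525/598 nm.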
AmpC detergent = qHTS Inhibitors of AmpC Beta-Lactamase (assay with detergent) | Potency, µM (doses to about 114 µM), without a hit: at the top dose activity change, negative = inhibition, hits mostly inhibitors | 370,000 compounds, 0.041% hits | AID 485294, 2010 | AmpC hydrolysis of nitrocefin, absorbance 480 nm, 0.01% Triton | P00811; active = well fitted curve in the direction sought with a large enough effect; inconclusive = small, poorly fitted or top-dose-only effect, or another doubt; inactive = no such curve, though single readings can be large; an effect the other way counts as inactive or inconclusive;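 also: potency is read from the fitted curve at half-maximal effect; 0% = no-compound wells and -100% = no-enzyme wells; nearly all actives have a fitted effect of over 25% in size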
Target sequence (P00811 whole entry, looked up): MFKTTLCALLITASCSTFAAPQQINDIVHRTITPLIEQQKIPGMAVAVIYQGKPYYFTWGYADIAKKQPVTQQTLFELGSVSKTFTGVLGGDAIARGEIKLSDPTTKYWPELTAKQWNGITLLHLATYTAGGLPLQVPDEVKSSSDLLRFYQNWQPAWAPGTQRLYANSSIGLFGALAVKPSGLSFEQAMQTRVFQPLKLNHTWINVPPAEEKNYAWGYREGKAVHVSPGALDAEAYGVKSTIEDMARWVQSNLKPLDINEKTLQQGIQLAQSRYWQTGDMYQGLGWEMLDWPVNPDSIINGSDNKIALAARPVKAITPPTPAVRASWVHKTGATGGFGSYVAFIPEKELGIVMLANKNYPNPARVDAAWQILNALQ
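AmpC (5.3 nM in the dispensed reagent) in 20 mM phosphate pH 7.0 with 0.01% (detergent screen) or 0.0001% Triton X-100 was preincubated with compounds for 15 min at room temperature. Nitrocefin was then added from an 800 uM solution, and hydrolysis was followed at 480 nm.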
AmpC inh no detg = qHTS Inhibitors of AmpC Beta-Lactamase (assay without detergent); P00811; AmpC nitrocefin hydrolysis, absorbance 480 nm, 0.0001% Triton; Potency, µM (titrated, usually from 57.1 µM), for the others: at the top dose activity change, negative = inhibition, usual class: inhibitors; 330,000 compounds, 0.52% hits; active = well fitted curve in the direction sought with a large enough effect; inconclusive = small, poorly fitted or top-dose-only effect, or another doubt; inactive = no such curve, though single readings can be large; an effect the other way counts as inactive or inconclusive;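 also: potency is read from the fitted curve at half-maximal effect; plate controls were no compound for no effect and no enzyme for full effect; nearly all actives have a fitted effect of over 20% in size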
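AmpC (5.3 nM in the dispensed reagent) in 20 mM phosphate pH 7.0 with 0.01% (detergent screen) or 0.0001% Triton X-100 was preincubated with compounds for 15 min at room temperature. Nitrocefin was then added from an 800 uM solution, and hydrolysis was followed at 480 nm.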
Flu NS1 inh = Assay for Inhibitors of Influenza NS1 Protein Function: Hit Validation; shares compounds with NS1 function inh; influenza NS1 function cell assay, 15-point titration; activity change, negative = inhibition, % at 32.9 µM; 1,400 tested, under 10 active; AID 492980, 2010; also: 0% is about no effect
PR8 titer = Assay for Inhibitors of Influenza NS1 Protein Function: Influenza virus replication assay in MDCK cells infected with virus A/PR/8/34 | virus titer (log TCID50), log10 TCID50 at 5 µM | shares compounds with NS1 function inh | MDCK infected influenza A/PR/8/34, virus titer TCID50; active compounds read low | 95 compounds, 30% hits; call rule not given here
An asterisk follows results filed as active; [ ] = another dose, or the depositor's remark. Rows were chosen to be rich in hits. Some 1.4% of all compounds tested hit in one or more screens of this group. Unless noted, calls follow the shape of the full dose curve.

For CCOC(=O)c1cc(OC(=O)c2cccnc2)n(-c2ccccc2)n1 the results were NS1 function inh 2µM*, SARS PLP yeast 10%, Giardia FBPA inh 0%, AmpC detergent inconclusive, AmpC inh no detg -35% and Flu NS1 inh inconclusive.
For O=C1CN(/N=C\c2ccc([N+](=O)[O-])o2)C(=O)N1 the results were Giardia FBPA inh -24%[21.7 µM].
`Cc1c(Cl)cccc1NC(=O)CSc1nncn1-c1ccccn1` gave NS1 function inh inconclusive, SARS PLP yeast 0%, Giardia FBPA inh 3%, AmpC detergent -1%, AmpC inh no detg -23%, Flu NS1 inh 0 and PR8 titer 8.5.
For O=C1NN(c2ccc(Br)cc2)C(=O)/C1=C\c1ccc(O)cc1O the results were NS1 function inh 4µM*, SARS PLP yeast -5%, Giardia FBPA inh -11%, AmpC detergent -12%, AmpC inh no detg inconclusive and Flu NS1 inh -14.
Screening CCOC(=O)/C=C1\Nc2ccccc2SC1=O returned NS1 function inh -6%, SARS PLP yeast 1%, Giardia FBPA inh 4%, AmpC detergent -10% and AmpC inh no detg 20µM*.
Screening COCCNC(=O)Cn1c(=O)n(Cc2ccc(C(=O)NCc3ccco3)cc2)c(=O)c2ccccc21 returned NS1 function inh inconclusive, SARS PLP yeast inconclusive, Giardia FBPA inh -1%, AmpC detergent 1%, AmpC inh no detg 43% and Flu NS1 inh 2.
For COc1ccccc1-n1cc(-c2ccccc2)c2c(=S)nc[nH]c21 the results were NS1 function inh 14µM*, SARS PLP yeast 12%, Giardia FBPA inh -1%, AmpC detergent -2%, AmpC inh no detg 13% and Flu NS1 inh -21.
O=C(CCCCn1c(=S)[nH]c2ccsc2c1=O)NCc1ccco1 was read as NS1 function inh 10%, SARS PLP yeast 3%, Giardia FBPA inh inconclusive, AmpC detergent -8% and AmpC inh no detg -23%.
`O=C(Cc1ccc(Cl)cc1)N/N=C/c1cccs1` gave NS1 function inh 1%, SARS PLP yeast 0%, Giardia FBPA inh 1%, AmpC detergent -9% and AmpC inh no detg 0%.
For O=c1cc(O)c2sc3nc(-c4cccnc4)cc(C(F)(F)F)c3c2[nH]1 the results were NS1 function inh 10µM*, SARS PLP yeast 14%, Giardia FBPA inh -13%, AmpC detergent inconclusive, AmpC inh no detg 1% and Flu NS1 inh 18.
For CCn1c(O)c(C=Nc2ccccc2)sc1=O the results were NS1 function inh inconclusive, SARS PLP yeast -1%, Giardia FBPA inh 1%, AmpC detergent 5% and AmpC inh no detg 0%.
For Cc1c(-c2ccc(Br)cc2)nc2ccccn12 the results were NS1 function inh -22%, SARS PLP yeast -45%, Giardia FBPA inh -7%, AmpC detergent -8% and AmpC inh no detg -9%.
CCCCc1nc2n[nH]c(N)c2c2c1CSC(C)(C)C2 was read as NS1 function inh 11%, SARS PLP yeast -7%, Giardia FBPA inh 2%, AmpC detergent 4% and AmpC inh no detg -17%.
CC1CCc2nc3ncn(Cc4ccc(Cl)cc4)c(=O)c3cc2C1 (stereo not given) was read as AmpC detergent 18%.
CN(C)S(=O)(=O)c1ccc2oc(SCC(=O)NCC(F)(F)F)nc2c1 was read as NS1 function inh 10µM*, SARS PLP yeast inconclusive, Giardia FBPA inh 3%, AmpC detergent 3%, AmpC inh no detg -18% and Flu NS1 inh 3.
For O=C1C(Br)=Cc2cccc3cccc1c23 the results were NS1 function inh -3%, SARS PLP yeast -2%, Giardia FBPA inh -19%, AmpC detergent -2% and AmpC inh no detg -23%.
Screening O=C(CNC(=S)N(Cc1ccc(F)cc1)C1CCCCC1)NC1CC1 returned NS1 function inh 5%, SARS PLP yeast 0%[6.58 µM], Giardia FBPA inh 3%, AmpC detergent -6% and AmpC inh no detg 49%.
Screening Cc1cccc(/C=N/n2c(-c3ccncc3)n[nH]c2=S)c1 returned NS1 function inh 7%, SARS PLP yeast -9%, Giardia FBPA inh 5%, AmpC detergent -9% and AmpC inh no detg -30%.
For CC(C)NC(=O)C1CCCN(S(=O)(=O)c2cccs2)C1 (stereo not given) the results were NS1 function inh 2.2µM*, SARS PLP yeast 8%, Giardia FBPA inh 7%, AmpC detergent 2%, AmpC inh no detg -5% and Flu NS1 inh -2.
For C/C(=N\NC(=S)Nc1ccc(C)c(C)c1)c1ccc(N2CCOCC2)cc1 the results were NS1 function inh 7.9µM*, SARS PLP yeast -22%, Giardia FBPA inh 0%, AmpC detergent inconclusive, AmpC inh no detg 0% and Flu NS1 inh inconclusive.
CCc1ccccc1NC(=S)/N=C(\N)Nc1nc(C)c2cc(C)ccc2n1 was read as NS1 function inh inconclusive, SARS PLP yeast 16%, Giardia FBPA inh 0%, AmpC detergent inconclusive, AmpC inh no detg -13% and Flu NS1 inh -29.
For Cn1c(SCC(=O)c2ccc3c(c2)Cc2ccccc2-3)nnc1-c1cccc(N)c1 the results were NS1 function inh inconclusive, SARS PLP yeast -28%, Giardia FBPA inh 33%, AmpC detergent 4%, AmpC inh no detg 115% and Flu NS1 inh 34.
Screening CC1CCN(S(=O)(=O)c2ccc(NC(=O)c3ccccc3F)cc2)CC1 returned NS1 function inh 1%, SARS PLP yeast 0%, Giardia FBPA inh -3%, AmpC detergent -6% and AmpC inh no detg -24%.
Screening O=C(CCCOc1ccc(Br)cc1)Nc1ccc(S(=O)(=O)N2CCOCC2)cc1 returned SARS PLP yeast -3%, AmpC detergent -19% and AmpC inh no detg inconclusive.
`CCOc1ccccc1CNC(=O)CCCC(=O)n1nc(C)c2ccccc21` gave NS1 function inh inconclusive, SARS PLP yeast 1%, Giardia FBPA inh -3%, AmpC detergent -10%, AmpC inh no detg 13% and Flu NS1 inh inconclusive.
Screening O=C(Cn1cnc2c(nnn2Cc2ccc(Cl)cc2)c1=O)NCc1ccco1 returned NS1 function inh 3%, SARS PLP yeast 14%, Giardia FBPA inh 0%, AmpC detergent -6% and AmpC inh no detg -21%.
